The target of test [1] is PGR (gene 5241) (UniProt P06401). The test can be described thus: NVS_NR_hPR: NovaScreen (NVS) Nuclear Receptor Binding Assay for human Progestron Receptor (PR) (AID 2283360).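 Further: active means loss of bound radioligand signal versus DMSO baseline.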 Put shortly:
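Cell-free radioligand binding using receptor protein extracted from T47D cells, read by scintillation counting 18 hours after dosing. Loss of signal relative to DMSO baseline indicates displacement; primary screen single concentration 25 uM in duplicate, actives followed in concentration series.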

Test [2] deals with Retinoic acid receptor alpha (Homo sapiens) (UniProt P10276). The test can be described thus: NVS_NR_hRARa_Agonist: NovaScreen (NVS) Nuclear Receptor Binding Assay for human Retinoic Acid Alpha Receptor Agonism (RAR) (AID 2283361). In a few lines: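 Agonist-mode TR-FRET binding format using extracted protein, measured at 2 h post-dosing. Initial duplicate single-point screen at 25 uM preceded concentration series for actives; activity was normalized to DMSO baseline.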

The target in test [3] is Nuclear receptor subfamily 1 group I member 2 (Homo sapiens) (UniProt O75469). Briefly: NVS_NR_hPXR: NovaScreen (NVS) Nuclear Receptor Binding Assay for human Pregnane X Receptor (PXR) (AID 2283365).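 Further: a drop in FRET signal versus DMSO baseline means the compound binds.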 Put shortly:
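Read-out: TR-FRET, human PXR, 2 h post-dosing, cell-free. Loss of signal vs DMSO taken as binding activity; 25 uM primary, concentration series secondary.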

In test [4] the target is guinea pig Sigma Receptor, Non-selective Binding, SIGMAR1 (gene 100135589) (UniProt Q60492). Briefly: NVS_OR_gSIGMA_NonSelective: NovaScreen (NVS) Nuclear Receptor Binding Assay for guinea pig Sigma Receptor, Non-selective Binding (AID 2283367). Put shortly:
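Guinea pig brain membrane sigma sites were labelled with a radioligand, and bound radioactivity was counted after filtration 1 h post-dose. Compounds were screened at 25 uM in duplicate, then retested as concentration series when active.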

Test [5] has as its target mouse Estrogen Receptor alpha (Era), Esr1 (gene 13982) (UniProt P19785). The test can be described thus: NVS_NR_mERa: NovaScreen (NVS) Nuclear Receptor Binding Assay for mouse Estrogen Receptor alpha (Era) (AID 2283378).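 Further: hit means loss of bound radioligand signal relative to DMSO.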 Put shortly: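 Measurements come from scintillation counting after filtration, taken 18 hours after chemicals were added to a cell-free mouse Era preparation with radioligand. Screening was duplicate at 25 uM, with concurrent positive and negative controls and confirmatory concentration series for actives.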

Test [6] deals with Estrogen receptor beta (Homo sapiens) (UniProt Q92731). The test can be described thus: OT_ER_ERbERb_1440: Odyssey Thera (OT) 24-hour HEK293T Protein-Complementation Assay for Estrogen Receptor-beta/-beta Homodimer (AID 2283380).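 Further: fluorescence gain from ER beta LBD homodimer complementation read by laser scanning cytometry; scored as signal increase over DMSO baseline for both agonists and antagonists.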 In a few lines: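 Fluorescence increase, nuclear for agonists or whole-cell for antagonists, relative to DMSO vehicle, quantified by laser scanning cytometer after fixation and Draq5 staining. Readout from 24 h treatment of HEK293T cells carrying complementation-paired ER beta LBD (aa 310-547).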
Estrogen receptor beta (Homo sapiens), sequence (Q92731 whole entry, looked up, the tested form may be a part): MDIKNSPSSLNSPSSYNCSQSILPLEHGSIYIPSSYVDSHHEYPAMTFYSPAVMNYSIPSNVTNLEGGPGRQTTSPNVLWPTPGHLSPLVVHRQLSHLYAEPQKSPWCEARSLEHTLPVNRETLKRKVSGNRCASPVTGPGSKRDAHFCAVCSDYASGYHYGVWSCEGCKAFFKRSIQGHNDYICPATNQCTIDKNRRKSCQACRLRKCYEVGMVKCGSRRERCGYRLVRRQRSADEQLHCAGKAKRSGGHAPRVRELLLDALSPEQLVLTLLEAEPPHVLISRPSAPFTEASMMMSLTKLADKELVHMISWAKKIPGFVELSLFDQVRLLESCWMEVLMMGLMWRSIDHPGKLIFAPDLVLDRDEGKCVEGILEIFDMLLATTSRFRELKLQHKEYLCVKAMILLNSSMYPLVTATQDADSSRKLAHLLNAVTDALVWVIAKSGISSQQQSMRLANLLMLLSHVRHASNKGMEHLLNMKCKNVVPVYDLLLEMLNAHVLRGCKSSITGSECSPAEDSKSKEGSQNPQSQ

Test [7] deals with Estrogen receptor (Homo sapiens) (UniProt P03372). Briefly: OT_ERa_GFPERaERE_0480: Odyssey Thera (OT) 8-hour HeLa Transcription Induction Assay for Estrogen Receptor (AID 2283381; active means hit-call score of the fitted dose curve at least 0.9, where 1 is the maximum; inactive means score below 0.9). Put shortly: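 Human cervical HeLa cells were treated for 8 hours, after which ERE-driven GFP induction was measured by fluorescence microscopy; increases over DMSO baseline defined activity.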
Estrogen receptor (Homo sapiens), sequence (P03372 whole entry, looked up): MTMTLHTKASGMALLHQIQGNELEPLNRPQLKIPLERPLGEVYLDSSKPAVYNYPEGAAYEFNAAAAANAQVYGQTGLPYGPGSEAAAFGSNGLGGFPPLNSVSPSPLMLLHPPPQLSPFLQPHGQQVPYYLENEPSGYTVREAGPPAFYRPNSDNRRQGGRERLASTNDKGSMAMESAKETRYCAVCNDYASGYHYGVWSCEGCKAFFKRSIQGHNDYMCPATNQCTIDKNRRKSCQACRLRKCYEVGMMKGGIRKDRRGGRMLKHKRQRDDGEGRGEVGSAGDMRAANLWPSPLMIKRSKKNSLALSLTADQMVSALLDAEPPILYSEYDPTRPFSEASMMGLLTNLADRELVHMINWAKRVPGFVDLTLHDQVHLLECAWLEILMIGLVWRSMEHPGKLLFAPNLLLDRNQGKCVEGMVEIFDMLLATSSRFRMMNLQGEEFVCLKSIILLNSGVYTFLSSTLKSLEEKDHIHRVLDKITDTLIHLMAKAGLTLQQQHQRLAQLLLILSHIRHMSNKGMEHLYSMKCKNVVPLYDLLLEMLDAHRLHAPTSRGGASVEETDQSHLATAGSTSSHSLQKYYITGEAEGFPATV
The target is the same in test [8]. The test can be described thus: OT_ERa_GFPERaERE_0120: Odyssey Thera (OT) 2-hour HeLa Transcription Induction Assay for Estrogen Receptor (AID 2283382). In a few lines:
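Cells (human cervical HeLa) receive compound, incubate 2 hours, then are imaged for fluorescent reporter induction. Images are quantified by high content analysis, and activity is fitted as gain of signal against DMSO.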

The target in test [9] is Bile acid receptor (Homo sapiens) (UniProt Q96RI1). Briefly: OT_FXR_FXRSRC1_0480: Odyssey Thera (OT) 8-hour HEK293T Protein-Complementation Assay for Farnesoid X receptor/SRC-1 Co-activator (AID 2283383). Put shortly: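 PCA, HEK293T, 8 h compound exposure; FXR–SRC-1 binding reconstitutes split reporter; fluorescence intensity; positive-direction fit vs DMSO.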
Bile acid receptor (Homo sapiens), sequence (Q96RI1 whole entry, looked up): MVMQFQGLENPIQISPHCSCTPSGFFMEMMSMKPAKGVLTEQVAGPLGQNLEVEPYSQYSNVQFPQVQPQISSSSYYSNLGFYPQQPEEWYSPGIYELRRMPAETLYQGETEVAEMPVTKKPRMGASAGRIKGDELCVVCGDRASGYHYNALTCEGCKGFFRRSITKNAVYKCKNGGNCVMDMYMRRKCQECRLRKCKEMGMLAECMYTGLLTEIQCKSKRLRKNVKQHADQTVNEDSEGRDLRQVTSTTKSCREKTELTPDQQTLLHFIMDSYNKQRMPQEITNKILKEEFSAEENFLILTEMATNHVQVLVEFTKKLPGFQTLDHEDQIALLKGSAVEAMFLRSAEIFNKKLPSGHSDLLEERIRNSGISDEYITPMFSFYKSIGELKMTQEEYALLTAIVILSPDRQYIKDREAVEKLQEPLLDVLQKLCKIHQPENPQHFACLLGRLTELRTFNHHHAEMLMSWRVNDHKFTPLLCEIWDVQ
For test [10] the target is unchanged. Briefly: OT_FXR_FXRSRC1_1440: Odyssey Thera (OT) 24-hour HEK293T Protein-Complementation Assay for Farnesoid X receptor/SRC-1 Co-activator (AID 2283384). Put shortly:
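Measures ligand-driven FXR–SRC-1 co-activator recruitment in HEK293T via fragment complementation, fluorescence intensity at 24 h. DMSO served as negative control and baseline for gain-of-signal fitting.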

Test [11] addresses Glucocorticoid receptor (Homo sapiens) (UniProt P04150). Briefly: NVS_NR_hGR: NovaScreen (NVS) Nuclear Receptor Binding Assay for human Glucocorticoid Receptor (GR) (AID 2283363).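 Further: activity is loss of specific radioligand binding signal relative to DMSO.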 In a few lines: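 Compounds first tested in duplicate at 25 uM, actives followed up in concentration series. Binding to extracted GR protein measured as competitive radioligand displacement, filter scintillation read 16 h post-dosing, normalised to DMSO.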

Test [12] relates to guinea pig Dopamine Transporter (DAT), gene 100714898. Briefly: NVS_TR_gDAT: NovaScreen (NVS) Transporter Assay for guinea pig Dopamine Transporter (DAT) (AID 2283369).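 Further: active compounds lower bound radioligand signal relative to DMSO.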 In a few lines:
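Primary pass: duplicate wells at 25 uM, threshold e.g. 30% inhibition. Follow-up: singleton concentration-response, highest 50 uM. Radioligand binding on guinea pig striatal membranes, 2 h, filtration scintillation detection.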

Test [13] concerns the target human Norepinephrine Transporter (NET), SLC6A2 (gene 6530) (UniProt P23975). The test can be described thus: NVS_TR_hNET: NovaScreen (NVS) Transporter Assay for human Norepinephrine Transporter (NET) (AID 2283377).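 Further: cell-free membrane protein extracted from CHO cells expressing human NET.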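 On AC50: displacement of radioligand from human NET seen as loss of scintillation signal.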 Put shortly:
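Single-concentration duplicate screen at 25 uM, then concentration-response for actives; displacement of specific radioligand from human NET in CHO membrane extracts, filter-based scintillation detection at 1 h relative to DMSO.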

In test [14] the target is Agonist Androgen Response Element (ARE), AR (gene 367) (UniProt P10275). Briefly: OT_AR_ARELUC_AG_1440: Odyssey Thera (OT) 24-hour CHO-K1 Luciferase Assay for Agonist Androgen Response Element (ARE) (AID 2283379). Put shortly: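 Readout: luciferase bioluminescence from CHO-K1 ARE-luc cells, measured 24 h post-dosing; agonism = increased mean luminescence vs DMSO controls, fitted in positive direction.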
Agonist Androgen Response Element (ARE), AR (gene 367), sequence (P10275 whole entry, looked up): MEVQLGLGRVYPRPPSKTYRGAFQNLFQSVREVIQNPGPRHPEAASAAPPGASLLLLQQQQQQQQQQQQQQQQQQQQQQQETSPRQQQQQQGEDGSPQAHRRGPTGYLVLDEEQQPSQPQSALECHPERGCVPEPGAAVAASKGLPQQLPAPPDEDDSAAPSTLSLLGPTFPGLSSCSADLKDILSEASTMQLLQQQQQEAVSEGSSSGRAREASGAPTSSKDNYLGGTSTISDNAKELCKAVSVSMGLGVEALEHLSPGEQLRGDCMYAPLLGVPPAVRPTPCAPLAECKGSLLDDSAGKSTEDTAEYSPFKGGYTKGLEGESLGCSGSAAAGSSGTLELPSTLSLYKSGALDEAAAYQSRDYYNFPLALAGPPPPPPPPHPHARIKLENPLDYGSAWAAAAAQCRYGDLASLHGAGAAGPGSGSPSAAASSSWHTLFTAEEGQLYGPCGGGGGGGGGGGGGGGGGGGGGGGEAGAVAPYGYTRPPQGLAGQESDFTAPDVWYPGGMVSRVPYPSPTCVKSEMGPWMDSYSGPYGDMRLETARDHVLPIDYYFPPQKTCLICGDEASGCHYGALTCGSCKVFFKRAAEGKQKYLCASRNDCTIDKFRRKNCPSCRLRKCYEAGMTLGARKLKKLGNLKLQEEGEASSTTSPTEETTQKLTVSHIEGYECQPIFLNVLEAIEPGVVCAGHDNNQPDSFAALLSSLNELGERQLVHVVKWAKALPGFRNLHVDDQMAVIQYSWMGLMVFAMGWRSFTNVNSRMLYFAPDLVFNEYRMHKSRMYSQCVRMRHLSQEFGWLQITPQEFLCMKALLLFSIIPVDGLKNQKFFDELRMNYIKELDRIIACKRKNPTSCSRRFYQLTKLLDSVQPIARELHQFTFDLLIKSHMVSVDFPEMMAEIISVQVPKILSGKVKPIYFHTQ

In test [15] the target is human Thyroid Receptor Alpha (TRa), THRA (gene 7067) (UniProt P10827). The test can be described thus: NVS_NR_hTRa_Antagonist: NovaScreen (NVS) Nuclear Receptor Binding Assay for human Thyroid Receptor Alpha Antagonism (TRa) (AID 2283362).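 Further: activity is loss of signal relative to DMSO baseline.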 In a few lines: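 In this biochemical format, receptor protein is dosed with chemical and read after 1 hour via AlphaLISA. Decreases from the DMSO baseline indicate antagonist activity; screening used 25 uM in duplicate before concentration-response confirmation.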

The target of test [16] is human Adenosine Transporter (Adot), SLC29A1 (gene 2030) (UniProt Q99808). Briefly: NVS_TR_hAdoT: NovaScreen (NVS) Transporter Assay for human Adenosine Transporter (Adot) (AID 2283368). Put shortly:
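Binding displacement on U937 extracted protein, read 1 h post-dose by filtration and scintillation counting. Primary duplicate test at 25 uM, then singleton concentration series with 50 uM top; DMSO baseline.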

The AC50 is the midpoint of the concentration-response curve, whichever way the signal moves.

Molecules are shown by their SMILES. “And” between values parts separate entries of the source, which are not always exact repeats. Identical values can stand only once. Results filed as inconclusive are left out. Where a structure was tested more than once in an assay, its records may differ in their call. The source made the active and inactive calls. How the source made its calls, unless noted: active means hit-call score of the fitted dose curve at least 0.9, where 1 is the maximum; inconclusive means response in the unintended direction; inactive means score below 0.9.

guinea pig Sigma Receptor, Non-selective Binding, SIGMAR1 (gene 100135589), sequence (Q60492 whole entry, looked up): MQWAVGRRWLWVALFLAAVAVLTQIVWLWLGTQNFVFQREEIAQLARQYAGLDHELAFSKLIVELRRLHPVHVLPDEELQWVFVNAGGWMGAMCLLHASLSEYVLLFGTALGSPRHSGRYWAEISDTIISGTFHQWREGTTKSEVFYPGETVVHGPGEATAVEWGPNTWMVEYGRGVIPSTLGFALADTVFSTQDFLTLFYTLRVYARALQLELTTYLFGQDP
human Norepinephrine Transporter (NET), SLC6A2 (gene 6530), sequence (P23975 whole entry, looked up): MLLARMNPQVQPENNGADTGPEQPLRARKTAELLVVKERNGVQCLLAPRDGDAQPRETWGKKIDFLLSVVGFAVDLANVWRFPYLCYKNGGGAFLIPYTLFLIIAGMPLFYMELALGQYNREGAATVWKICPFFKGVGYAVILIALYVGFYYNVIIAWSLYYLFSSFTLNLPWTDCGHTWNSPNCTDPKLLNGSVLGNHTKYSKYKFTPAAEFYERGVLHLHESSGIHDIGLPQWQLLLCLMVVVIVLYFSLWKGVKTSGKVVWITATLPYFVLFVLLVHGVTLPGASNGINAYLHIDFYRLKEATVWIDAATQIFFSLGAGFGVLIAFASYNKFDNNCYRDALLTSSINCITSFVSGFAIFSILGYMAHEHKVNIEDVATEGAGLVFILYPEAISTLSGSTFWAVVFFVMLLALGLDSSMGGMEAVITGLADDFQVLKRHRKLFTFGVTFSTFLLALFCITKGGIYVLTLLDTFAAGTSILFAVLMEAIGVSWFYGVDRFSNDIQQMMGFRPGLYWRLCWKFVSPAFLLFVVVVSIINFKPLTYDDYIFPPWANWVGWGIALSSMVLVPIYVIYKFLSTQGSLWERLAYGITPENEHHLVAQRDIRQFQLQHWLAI
Glucocorticoid receptor (Homo sapiens), sequence (P04150 whole entry, looked up): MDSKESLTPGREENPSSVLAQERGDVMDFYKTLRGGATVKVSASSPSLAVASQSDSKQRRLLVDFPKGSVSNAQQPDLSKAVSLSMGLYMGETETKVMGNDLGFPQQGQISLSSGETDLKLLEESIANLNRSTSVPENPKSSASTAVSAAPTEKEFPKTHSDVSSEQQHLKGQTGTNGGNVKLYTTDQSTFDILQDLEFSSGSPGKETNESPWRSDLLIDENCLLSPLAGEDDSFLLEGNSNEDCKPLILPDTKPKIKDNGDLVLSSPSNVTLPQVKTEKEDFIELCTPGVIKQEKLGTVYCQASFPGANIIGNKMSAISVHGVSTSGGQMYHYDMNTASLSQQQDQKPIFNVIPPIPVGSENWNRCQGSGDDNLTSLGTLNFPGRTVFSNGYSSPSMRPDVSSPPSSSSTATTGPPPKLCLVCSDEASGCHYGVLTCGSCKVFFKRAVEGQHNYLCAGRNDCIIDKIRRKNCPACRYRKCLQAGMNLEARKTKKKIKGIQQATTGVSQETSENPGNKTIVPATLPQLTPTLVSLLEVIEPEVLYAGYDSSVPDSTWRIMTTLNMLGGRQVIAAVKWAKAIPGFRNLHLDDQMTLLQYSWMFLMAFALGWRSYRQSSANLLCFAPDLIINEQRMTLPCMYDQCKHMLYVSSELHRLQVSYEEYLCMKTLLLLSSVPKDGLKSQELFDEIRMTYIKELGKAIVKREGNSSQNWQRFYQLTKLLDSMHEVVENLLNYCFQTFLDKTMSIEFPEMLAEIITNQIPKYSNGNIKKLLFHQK
Nuclear receptor subfamily 1 group I member 2 (Homo sapiens), sequence (O75469 whole entry, looked up): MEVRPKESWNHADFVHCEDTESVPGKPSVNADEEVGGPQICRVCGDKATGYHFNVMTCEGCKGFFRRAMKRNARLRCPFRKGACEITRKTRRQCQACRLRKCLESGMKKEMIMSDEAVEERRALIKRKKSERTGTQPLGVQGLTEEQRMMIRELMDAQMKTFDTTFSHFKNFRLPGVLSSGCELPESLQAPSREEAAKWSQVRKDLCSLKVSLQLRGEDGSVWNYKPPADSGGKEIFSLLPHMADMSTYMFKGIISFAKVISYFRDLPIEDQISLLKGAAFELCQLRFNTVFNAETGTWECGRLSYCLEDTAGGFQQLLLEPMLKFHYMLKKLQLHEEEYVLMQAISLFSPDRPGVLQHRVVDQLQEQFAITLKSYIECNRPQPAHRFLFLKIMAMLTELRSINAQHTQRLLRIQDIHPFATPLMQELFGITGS

On to `C[C@]12C[C@H](O)[C@H]3[C@@H](CCC4=CC(=O)CC[C@@]43C)[C@@H]1CC[C@@H]2C(=O)CO`, for which the AC50 in test [1] was 0.403 µM (active); in [4] it was 25 µM (active); in test [9], 32.3 µM (active); in [10], 16.8 µM (active). Further, the molecule was called inactive in test [2], in [3], in test [5], in [6], in [7] and in test [8]. In addition, the call in test [9] and in test [10] was inactive.

`C#C[C@]1(O)CC[C@H]2[C@@H]3CCC4=CC(=O)CC[C@@H]4[C@H]3CC[C@@]21CC`: the outcome in [3], in test [5], in [7] and in [8] was inactive. For the same molecule, the AC50 in [7] is 15.1 µM (active) and 8.91 µM (active); in test [8] it was 12.1 µM (active) and 46.1 µM (active) and 5.67 µM (active).

As to `S=C([S-])NCCNC(=S)[S-].[Mn+2]`, the AC50 in test [11] was 10.1 µM (active). Further, the outcome in test [4] and in [6] was inactive.

`N#CSCSc1nc2ccccc2s1`: the outcome in test [1], in [13], in test [14], in test [6] and in test [8] was inactive. Moreover, the AC50 is 42.1 µM (active) in [12], 11.2 µM (active) in test [13] and 88.1 µM (active) in test [7].

Regarding `CCCCC(CC)COC(=O)c1ccccc1C(=O)O` (stereo not drawn), the call in test [15] and in [6] was inactive. Moreover, the AC50 in test [11] was 7.38 µM (active).

In the case of `COC(=O)c1ccccc1C(=O)O`, the half-maximal activity concentration (AC50) in [11] is 5.83 µM (active). In addition, the molecule was classed as inactive in test [6], in [7] and in [8].

Take `CCCOC(=O)NCCCN(C)C`: the AC50 in [4] was 11.3 µM (active).

On to `CCCCCCC(C)OC(=O)COc1nc(F)c(Cl)c(N)c1Cl` (stereo not drawn), for which the AC50 in [6] is 72.8 µM (active).

On to `OB(O)O`, for which the result in [16], in [7], in [8] and in test [9] was inactive.

With `CCOC(=O)NCCOc1ccc(Oc2ccccc2)cc1`, the AC50 in test [12] is 8.75 µM (active); in [9] it was 11.7 µM (active); in test [10], 12.1 µM (active). Also, the result in test [7] and in test [8] was inactive.

Turning to `CCCCCOC(=O)COc1cc(N2C(=O)C3=C(CCCC3)C2=O)c(F)cc1Cl`, the molecule was called inactive in test [6], in test [7] and in test [8].

In the case of `O=C(O)c1ccccc1`, the molecule was called inactive in test [13], in [5], in [7] and in test [8].

`c1ccc2[nH]c(-c3cscn3)nc2c1`: the molecule was classed as inactive in test [14], in test [6], in test [7], in test [8], in [9] and in test [10].

For `CCOC(=O)COc1cc(-n2ncc(C(F)(F)F)c(C)c2=O)c(F)cc1Cl`, the outcome in test [14], in test [6], in test [7] and in test [8] was inactive.

Turning to `CCOC(=O)C(C)Oc1ccc(Oc2cnc3cc(Cl)ccc3n2)cc1` (stereo not drawn), the call in test [7], in test [8] and in test [10] was inactive. Moreover, the AC50 in test [9] is 43 µM (active).

Turning to `CCCCOC(=O)C(C)Oc1ccc(Oc2ccc(C(F)(F)F)cn2)cc1` (stereo not drawn), the result in [6], in [7], in test [8], in test [9] and in test [10] was inactive.

Values taken from PubChem BioAssay (EPA / NIEHS).
